# In PubChem BioAssay AID1825 (The Scripps Research Institute Molecular Screening Center, 2009):
# Out of some 290,000 compounds screened, about 2,300 (0.79%) were called active. What follows is part of a selection rich in actives, with near analogues and random picks from the rest. A number with no mark means an inactive call. Cut-off read from the data, not from the text of the source: active = inhibition above about 22%; inactive = the rest.
# Assay: IEC-6 cell viability reduction – luminescence, cytotoxicity control for KLF5 inhibitor project, primary screen (AID 1825);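 note: 0% = plate median of test compound wells and 100% = cytotoxic reference compound wells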
# Settings: IEC-6 cytotoxicity, at 5 µM, active compounds read high
row,SMILES,inhibition
1,CN(NC(=O)c1ccccc1F)c1nc(C(F)(F)F)nc2ccccc12,83.3% (active)
2,CC1CC(C)CN(C(=O)CCNC(=O)Cn2cnc3ccccc3c2=O)C1 (stereo not given),0.9%
3,CCc1ccc2[nH]c(=O)c(Cc3ccccc3)c(O)c2c1,-0.4%
4,COc1ccccc1NC(=O)CN(c1ccccc1OC)S(=O)(=O)c1ccccc1,-4.1%
5,CCOc1ccccc1NC(=O)Cc1cccs1,-0.9%
6,CC(=O)NCC(=O)NC1CCCc2c1cnn2-c1ccccc1F (stereo not given),-1.9%
7,O=C(NC(Nc1nc2ccc([N+](=O)[O-])cc2s1)(C(F)(F)F)C(F)(F)F)c1ccccc1,28% (active)
8,COc1ccc(S(=O)(=O)N2CCC(C(=O)NCc3ccco3)CC2)cc1C,-0.7%
9,COc1ccc(Oc2c(Cl)cnn(-c3ccccc3)c2=O)cc1,1.3%
10,CC1(C)CC(N2CCN(C(c3ccccc3)c3ccccc3)CC2)=CC(=[N+]2CCCCC2)C1,30.6% (active)
11,CCCCCCCCn1c2c(c(=N)c3c1CCC3)CCCC2,47.1% (active)
12,CCCCN(CCCC)CCCNC(=O)CN1C(=O)COc2ccc(S(=O)(=O)N3CCC(C)CC3)cc21,7.2%
13,CC(C)c1nc2ccc(C(=O)O)cc2[nH]1,-6%
14,O=C(Nc1ccccc1Cl)Nn1cnnc1,0.2%
15,C[C@@H](NC(=O)[C@@H]1Cc2ccccc2CN1)C(=O)NC1CCCC1,0.2%
16,Cc1cccc(C(=O)N2CCN(S(=O)(=O)N3CCCCC3)CC2)c1,-0.2%
17,CCOc1cc(/C=C/c2nc3ccccc3c(=O)[nH]2)cc(Br)c1OC,48.7% (active)
18,COc1ccc(C(=O)NCC(=O)N/N=C/c2cccnc2)cc1,3.2%
19,COC(=O)Nc1nc2ccc(Sc3ccccc3)cc2[nH]1,81.4% (active)
20,O=C(O)c1cc([N+](=O)[O-])c(Nc2cccc3ccccc23)c([N+](=O)[O-])c1,4.7%
21,Oc1cccc(/C=N/Nc2ccc(Cl)nn2)c1O,99.5% (active)
22,COc1cccc2cc(-c3cc(=O)oc4cc(C)c(O)cc34)oc12,-3.7%
23,Cc1ccc(-c2cc(=O)c3ccc(F)cc3[nH]2)cc1,-6.3%
24,Cc1ccc(S(=O)(=O)N(C)C2(C)CCS(=O)(=O)C2)cc1 (stereo not given),-8.7%
25,O=C(c1cc(COc2ccc(F)c(F)c2)on1)N1CCOCC1,0.8%

row,SMILES,inhibition
1,CCOc1ccc(NC(=O)c2nc(SCC)ncc2Cl)cc1,12.7%
2,Cc1cccc(OCc2ccc(C(=O)Nc3ccc(F)cc3)cc2)c1,0.7%
3,COc1ccc2c(c1OC)C(=O)OC2Nc1nc(-c2ccccc2)cs1 (stereo not given),21.9% (active)
4,COc1ccc(C(=O)NN(C)c2nc(-c3ccccc3)cc(C)c2S(C)(=O)=O)cc1,1%
5,COc1ccc(CCNc2nc(-c3cccc(NC(C)=O)c3)cs2)cc1OC,2.3%
6,Cc1ccc(NS(=O)(=O)c2ccc(F)cc2)nc1,1.3%
7,COc1ccccc1-c1nnc(NC(=O)c2cccc(N3C(=O)CCC3=O)c2)o1,-5.8%
8,NC(=O)CSc1nnc(NC(=O)c2ccc(Br)o2)s1,-5.8%
9,Cn1c(=O)cc(OCC(=O)N2CCN(c3ccccc3F)CC2)c2ccccc21,-5.1%
10,Cc1ccc(C2CC(=O)NC(SCC(=O)OCc3ccccc3)=C2C#N)o1 (stereo not given),-14.2%
11,CCCc1cc(=O)oc2c(C)c(OCC(=O)NCc3ccccn3)ccc12,-5.9%
12,COc1ccccc1N1CCN(C(=O)c2cc(=O)c3cc(C)cc(C)c3o2)CC1,93.6% (active)
13,COc1cccc2sc(N(CCCN(C)C)C(=O)C(c3ccccc3)c3ccccc3)nc12,3.5%
14,CCOc1ccc(NC(=O)CCC(=O)NNC(=O)NC2CCCCC2)cc1,-7.2%
15,CCOc1ccccc1NC(=S)NC(=O)CCc1ccccc1,-2.9%
16,COc1cc(C(=O)NN(CCC#N)C2=NS(=O)(=O)c3ccccc32)cc(OC)c1OC,-4.2%
17,COC(=O)c1ccc(S(=O)(=O)N2CCc3ccccc3C2)cc1,1.8%
18,COc1cccc(C(=O)Nc2ccc(N3CCN(C(=O)c4ccco4)CC3)cc2)c1,45% (active)
19,Cc1ccc(S(=O)(=O)N2CCN(C)CC2)cc1,-1.1%
20,Cc1cccc(C(=O)Nc2ccc(C(=O)N/N=C/c3cccc(C)n3)cc2)c1,1.5%
21,CCN(CC(=O)NCCCN1CCOCC1)S(=O)(=O)c1cc(Cl)ccc1Cl,0.6%
22,CC(C)c1cc(C(=O)N/N=C/C(Br)=C/c2ccccc2)n[nH]1,37.9% (active)
23,CN(C)c1ccc(/C=N\S(=O)(=O)c2ccccc2)cc1,-2.3%
24,CC(C)c1cc(C(=O)N/N=C/c2ccoc2)c(O)c(C(C)C)c1,-1.3%
25,CSc1nc2ccc(NC(=O)c3c(F)cccc3F)cc2s1,8.5%
